# Where “and” joins values, the source holds several entries; their conditions need not be identical. Identical values can stand only once. About 79,000 compounds went through this panel and 15% of them were active in at least one assay; those are over-represented in the sample as a whole. Unmarked numbers belong to inactive results. Calls of active or inactive are those of the source. Rule as the data show it: active = growth inhibition above about 70%; inactive = the rest.
# Test: NCI Yeast Anticancer Drug Screen. Data for the mlh1 rad18 strain (AID 175)
# Settings: S. cerevisiae mlh1 rad18 strain growth inhibition; at 50.0 µM; active compounds read high
# How it was run: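 Genetically defined yeast (DNA repair-deficient) exposed to compounds; growth inhibition determined relative to vehicle.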
row,SMILES,growth inhibition
1,CN1C(=O)C2(Cc3cn(C45CC67SSC(CO)(C(=O)N6C4Nc4ccccc45)N(C)C7=O)c4ccccc34)SSC1(CO)C(=O)N2C (stereo unspecified),89.8% (active)
2,CC1C/C(=C\N=[N+]=[N-])C(=O)O1 (stereo unspecified),-0.05%
3,S=c1sc(-c2ccc(Cl)cc2)c[se]1,-5.05%
4,CN(C)C(=O)Sc1c(Cl)cc(S(=O)(=O)F)cc1[N+](=O)[O-],20.6%
5,NC1=NC(=O)C(c2ccccc2)(c2ccccc2)O1,-4.15%
6,O=Cc1ccccc1O.[Pr],28.6%
7,O=P(Nc1ccc(Cl)cc1)(Oc1ccccc1)N(CCCl)CCCl (stereo unspecified),0.9%
8,CC12CCC(OC3OC(CO)C(OC4OC(CO)C(O)C(O)C4O)C(O)C3O)CC1CCC1C2CCC2(C)C(C3=CC(=O)OC3)CCC12O (stereo unspecified),6.85%
9,CC1=C[C@H]2[C@@]3(O)[C@H](C)C[C@]4(OC(=O)C(C)C)[C@H]([C@@H]3C=C(CO)C[C@]2(O)C1=O)C4(C)C,10.8%
10,Oc1cccc2cccnc12.[Cr],-9.65%
11,CC12CCC3C(CC=C4CC(=O)CCC43CCO)C1CCC2Oc1ccccc1 (stereo unspecified),13.3%
12,CC(=O)[CH-]C(C)=O.CC(=O)[CH-]C(C)=O.CC(=O)[CH-]C(C)=O.[Ga+3],18.6%
13,Cc1ccc(CI)cc1,19.5%
14,COc1ccc2c3c1O[C@]1(C)C34CCN(C)C(C2)C42C=C[C@@]1(OC)c1c(O)ccc(O)c12,-0.9%
15,CO/N=C1\CC(C)N2C(=O)C(C(C)C)NC(=O)C(NC(=O)c3c4nc5c(C(=O)NC6C(=O)NC(C(C)C)C(=O)N7C(C)CC(O)C7C(=O)N(C)CC(=O)N(C)C(C(C)C)C(=O)OC6C)ccc(C)c5oc-4c(C)c(=O)c3N)C(CO)OC(=O)C(C)N(C)C(=O)CN(C)C(=O)C12 (stereo unspecified),8.45%
16,Cc1c(Cl)cccc1NC(=O)C(=O)C1C(=O)NC(=O)NC1=O,-17.9%
17,COc1ccc2c3c1OC1C(Oc4nnnn4-c4ccccc4)C=CC4C(C2)N(C)CCC341 (stereo unspecified),12.5%
18,CC(C)N(N=O)C(C)C,16.5%
19,C[C@]12Cc3cnc(-c4ccccc4)nc3C[C@@H]1CC[C@@H]1[C@@H]2CC[C@@]2(C)[C@H]1CC[C@]2(C)O,20.1%
20,c1cc2c(c(NC3=NCCO3)c1)CCCC2,-1.1% and -6.15%
21,CCNC(Cc1ccccc1)c1ccco1 (stereo unspecified),12.5%
